# Assay results taken from article PMC4336329 (PLoS ONE, 2015).
# Hit rate of the full screen: of about 310,000 compounds, about 14,000 (4.5%) showed an effect of 50% or more. The effect is printed as a negative number. The sample holds strong results, similar compounds and a random draw of the others, so the mix is not that of the screen.
# Molecular target: human ether-à-go-go-related gene (hERG) potassium channel (human, UniProt Q12809)
# Assay: primary screen, population patch clamp on CHO cells stably expressing hERG; higher = less effect of the substance
# 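Note: peak tail current of the secondary pulse compared with the same well before compound.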
# human ether-à-go-go-related gene (hERG) potassium channel, sequence (Q12809 whole entry, looked up): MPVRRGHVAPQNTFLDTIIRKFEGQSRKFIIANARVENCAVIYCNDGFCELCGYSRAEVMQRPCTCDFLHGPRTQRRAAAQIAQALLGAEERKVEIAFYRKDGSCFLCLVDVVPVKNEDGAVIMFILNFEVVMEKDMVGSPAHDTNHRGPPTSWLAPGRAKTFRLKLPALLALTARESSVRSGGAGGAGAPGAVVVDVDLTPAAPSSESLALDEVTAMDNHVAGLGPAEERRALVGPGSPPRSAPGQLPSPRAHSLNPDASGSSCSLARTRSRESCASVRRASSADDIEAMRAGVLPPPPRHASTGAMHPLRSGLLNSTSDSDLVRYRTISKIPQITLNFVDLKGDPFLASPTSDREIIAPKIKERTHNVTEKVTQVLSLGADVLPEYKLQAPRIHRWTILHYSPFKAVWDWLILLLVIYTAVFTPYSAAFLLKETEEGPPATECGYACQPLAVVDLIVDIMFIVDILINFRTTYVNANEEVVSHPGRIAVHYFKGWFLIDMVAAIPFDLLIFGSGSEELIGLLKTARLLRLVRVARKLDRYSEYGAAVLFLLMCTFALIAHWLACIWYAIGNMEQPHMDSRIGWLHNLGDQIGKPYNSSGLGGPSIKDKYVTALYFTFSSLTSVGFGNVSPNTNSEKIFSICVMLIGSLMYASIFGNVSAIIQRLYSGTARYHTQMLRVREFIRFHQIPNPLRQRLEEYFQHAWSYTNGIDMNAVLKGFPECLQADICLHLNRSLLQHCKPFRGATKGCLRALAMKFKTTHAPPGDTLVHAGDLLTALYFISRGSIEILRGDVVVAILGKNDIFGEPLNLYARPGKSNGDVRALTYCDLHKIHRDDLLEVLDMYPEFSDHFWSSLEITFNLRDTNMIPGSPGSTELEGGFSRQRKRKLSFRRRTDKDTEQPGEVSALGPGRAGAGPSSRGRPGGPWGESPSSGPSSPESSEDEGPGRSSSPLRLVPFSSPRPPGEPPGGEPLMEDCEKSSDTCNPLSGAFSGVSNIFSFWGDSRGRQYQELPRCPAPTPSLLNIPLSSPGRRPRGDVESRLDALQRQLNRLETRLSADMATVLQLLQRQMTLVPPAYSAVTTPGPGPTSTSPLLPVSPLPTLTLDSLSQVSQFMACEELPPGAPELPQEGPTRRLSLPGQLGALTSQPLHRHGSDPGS
row,SMILES,"hERG current change (%, negative = inhibition) at 10uM [%]"
1,CC(=O)NC(C)c1cc(Cl)c2ccccc2c1O (stereo not drawn),1.04
2,COc1ccc(NC(=O)c2nc(C)n(-c3ccc([N+](=O)[O-])cc3)n2)cc1,-44.9
3,c1ccc(CN2CCC(Nc3nc(-c4cccnc4)nc4ccccc34)CC2)cc1,-80.5
4,CCS(=O)(=O)N1CCN(S(=O)(=O)c2ccc(F)cc2)CC1,-18.4
5,Cn1c(N)c(C(=O)COC(=O)CCCOc2ccc(Cl)cc2Cl)c(=O)n(C)c1=O,-12.2
6,Cc1cc(Cl)c(S(=O)(=O)N(C)C)cc1OCC(N)=O,10.5
7,CCN(CC)CCSc1nc2ccccc2c(=S)n1-c1ccccc1.Cl,-51.9
8,COc1cccc(C2C(C(=O)c3cc4ccccc4o3)=C(O)C(=O)N2CCN(C)C)c1OC (stereo not drawn),0.215
9,Cc1cc(C)c(C)c(S(=O)(=O)N2CCC(C(=O)Nc3ccccc3N3CCOCC3)CC2)c1C,-8.54
10,CCN(CC)CCn1c(=S)[nH]c2cc(C(=O)NCc3ccccc3Cl)ccc2c1=O,-76.1
11,COc1ccc(CC(=O)N(C)Cc2cccc(OC)c2OC)cc1S(=O)(=O)N1CCOCC1,-5.58
12,COC(=O)c1cc(S(=O)(=O)NCc2cccs2)c[nH]1,19.1
13,COc1cccc(-c2cc(C(F)(F)F)nc(NCc3ccco3)n2)c1,18.8
14,COCCCN1C(=O)C(O)=C(C(=O)c2ccco2)C1c1ccccc1 (stereo not drawn),21.3
15,CS(=O)(=O)c1ccc(Cl)c(NC(=O)C2CC(=O)N(Cc3ccco3)C2)c1 (stereo not drawn),9.79
16,CC(=O)c1ccc(NC(=O)Nc2ccc(Br)cc2C)cc1,22.3
17,Cc1cc(Br)ccc1OCC(=O)N1CCCCCC1,-12.1
18,CCOC(=O)c1c(NC(=O)CSc2nc3c(c(=O)n(C)c(=O)n3C)n2C(C)C)sc(C)c1C,-0.527
19,O=C(Nc1ccc2c(c1)OCO2)c1c(F)cccc1F,3.95
20,O=C1NCN(c2ccccc2)C12CCN(CCCC(c1ccc(F)cc1)c1ccc(F)cc1)CC2,-75.8
21,O=C(NCCNC(=O)c1ccccn1)c1cccc(F)c1,23.7
22,CC(NC(=O)CCNC(=O)c1ccc(Br)cc1)c1ccc(-n2ccnc2)cc1 (stereo not drawn),-66.5
23,OCCNc1nc2ccccc2[nH]1,12.8

row,SMILES,"hERG current change (%, negative = inhibition) at 10uM [%]"
1,C=CCn1c(SCC(=O)NC2CCCC2)nc2c([nH]c3ccccc32)c1=O,-40.8
2,O=C(c1cccs1)N1CCC(N2CCN(c3ccccc3)CC2)CC1,-51.2
3,CN(C)CCOc1ncnc2c1oc1ccccc12,-13.5
4,Cc1ccccc1C(OCC(O)CN1CCN(CCO)CC1)c1ccccc1.O=C(O)C(=O)O (stereo not drawn),-12.1
5,CN1CCN(c2c(F)cc([N+](=O)[O-])c(N)c2Br)CC1,-45.3
6,CNC(=O)C(Sc1nc(C)nc2c1oc1ccccc12)C(C)=O (stereo not drawn),2.63
7,CC1CN(c2ccc(C(F)(F)F)cc2[N+](=O)[O-])CCN1S(C)(=O)=O (stereo not drawn),-56.9
8,Cc1ccc(OCCCCN2CCCCC2)c(C)c1,-24.6
9,O=S(=O)(c1ccccc1)N1CCN(Cc2ccc(Cl)cc2)CC1,-22.7
10,Cc1ccc(CN(C)c2nc(-c3cccnc3)nc3ccccc23)o1,12.7
11,CCN(CC)CCNC1=NCCn2c1cc1cc(OC)ccc12.Cl,-66.6
12,CCOC(=O)C1CCN(C(=O)CNC(=O)c2nn(-c3ccc(OC)c(Cl)c3)c(=O)c3ccccc23)CC1,-55
13,Cl.NC(=NCc1ccccc1)NC(=O)c1nc(Cl)c(N)nc1N,-54.2
14,COc1ccccc1N1CCN(CCCCOc2c(OC)cccc2OC)CC1.O=C(O)C(=O)O,-57.9
15,CCOC(=O)N1CCN(CC(O)COc2ccccc2[N+](=O)[O-])CC1.Cl (stereo not drawn),-0.882
16,O=C(Nc1ccc(-n2cnnn2)cc1)C1CCCN1C(=O)NC1CCCCC1 (stereo not drawn),-63.3
17,Brc1ccc(-c2c[n+]3c(n2-c2ccccc2)SCC3)cc1.[Br-],-49.4
18,CCCC(c1nnnn1CCc1ccccc1)N1CCN(C(=O)c2ccco2)CC1 (stereo not drawn),-49.3
19,CCOc1ccc(C2c3[nH]c4ccccc4c3CCN2C(=O)Cn2cncn2)cc1 (stereo not drawn),-15
20,O=C1C=C(c2ccc(CO)cc2)C[C@@H](c2ccc3c(c2)OCO3)C1,-44.3
21,CN(C)CCCNC(=O)/C(=C\C=C\c1ccccc1)NC(=O)c1ccc([N+](=O)[O-])cc1,-71.2
22,CCc1nnc(NC(=O)c2sc3nc4cc(C)ccc4cc3c2N)s1,13
23,COc1cc(OC)cc(-c2nnc(SCC(=O)N3c4ccccc4Sc4ccccc43)o2)c1,15.3

row,SMILES,"hERG current change (%, negative = inhibition) at 10uM [%]"
1,CC(C)Cn1c(N)c(C(=O)COC(=O)c2cnc(Cl)c(Cl)c2)c(=O)n(C)c1=O,-71.1
2,CC(C)(C)NCCOCCOc1ccc(Cl)cc1C(C)(C)C.O=C(O)C(=O)O,0.207
3,COc1ccc(NC(=O)C2CCCN(c3ncccn3)C2)cc1 (stereo not drawn),3.4
4,Cc1ccc(S(=O)(=O)N(C)C)cc1NC(=O)c1ccncc1,4.33
5,COc1cc(C2NC(=O)NC(c3ccccc3)=C2C(C)=O)ccc1OCC#N (stereo not drawn),-8.43
6,Cc1cc(Nc2c(C#N)c(N)nn2C)ccc1F,6.99
7,O=S(=O)(c1ccccc1)N1CCN(C2CCN(Cc3ccccc3)CC2)CC1,-64
8,O=C(Nc1ccc(CN2CCOCC2)cc1)c1ccc(-c2cccc(Cl)c2)o1,-52.8
9,O=C(NCc1cccc(F)c1)C1CCC(=O)N(CC2CCCCC2)C1 (stereo not drawn),-9.08
10,COc1ccc2cc(CCNC(=O)c3ccc(Br)o3)c(=O)[nH]c2c1,-9.51
11,O=C1c2ccccc2COc2ccc(O)cc21,10.9
12,COc1ccc(CCNC(=O)c2cc(-c3ccncc3)nc3c(Cl)cccc23)cc1OC,-66.9
13,O=C(Nc1ccccc1OC(F)F)C1CCCN1C(=O)c1cccs1 (stereo not drawn),1.98
14,O=C(CSc1nnc2ccccn12)NCc1ccco1,22.3
15,CN(C)c1cc[n+](CC(O)C[n+]2ccc(N(C)C)cc2)cc1.[O-][Cl+3]([O-])([O-])[O-],15.9
16,O=C(Nc1ccccn1)C(NS(=O)(=O)c1cccc2nsnc12)c1ccccc1 (stereo not drawn),-4.67
17,CCN(CC)CCCC(C)NC(=O)c1ccc(C(F)(F)F)cc1.Cl (stereo not drawn),-7.01
18,COc1cc(C)ccc1OCc1cc(C(=O)NCCN2CCOCC2)no1,2.08
19,O=C(Cn1cccc1C(=O)c1ccccc1)NCc1ccc(Cl)cc1,18.7
20,OC1(c2ccc(F)cc2)CN(c2ccccc2)C2=[N+]1CCS2.[Br-] (stereo not drawn),-13.9
21,CC(C)CNC(=O)COC(=O)c1c2c(nc3ccccc13)CCC2,4.12
22,Cc1sc(NC(=O)c2ccco2)c(CN2CCC(C)CC2)c1C,-16.2
23,CCCn1c2c(c(O)c(C(=O)NCCCN(CC)CC)c1=O)CCCC2.Cl,-55

row,SMILES,"hERG current change (%, negative = inhibition) at 10uM [%]"
1,COc1cc(CN2CCC(C(N)=O)CC2)ccc1OCc1ccccc1.O=C(O)C(=O)O,-39.9
2,CC(C)(O)C#Cc1ccc(CN2CCC(n3nccc3NC(=O)C3CC3)CC2)cc1,-19
3,CCN1CCN(c2nn3c(=O)c4ccccc4nc3c3ccccc23)CC1,-72.7
4,Cn1c(=O)c2c(nc(CN3CCN(c4ccccc4)CC3)n2CCN2CCOCC2)n(C)c1=O,-21.7
5,CCn1cc(CN2CCN(Cc3ccccc3)C(CCO)C2)c2ccccc21 (stereo not drawn),-32
6,COc1ccccc1N1CCN(C2CCCN(Cc3ccc(Cl)cc3)C2)CC1 (stereo not drawn),-41.1
7,O=C(NCc1cccs1)Nc1ccc(Cl)cc1,-21.2
8,O=C(COc1ccc(Br)cc1)Nc1ccccc1C(=O)NC1CC1,-6.57
9,CCC(NC(=O)c1ccc([N+](=O)[O-])cc1[N+](=O)[O-])c1ccccc1 (stereo not drawn),-56
10,CC(NC(=O)Cc1cccs1)c1ccccc1 (stereo not drawn),24.5
11,Cl.c1ccc2c(N3CCNCC3)cccc2c1,10.9
12,COc1ccc2c(c1)CCc1sc(NC(=O)c3ccc(C)cc3)nc1-2,10.9
13,Cc1ccc2nc(Nc3ncc4c(n3)CC(C)(C)CC4=O)nc(C)c2c1,15.3
14,O=C(NCc1ccccn1)C1CCC(=O)N(Cc2ccc(Cl)cc2)C1 (stereo not drawn),18.7
15,CN(C)CCCn1c(SCc2c(Cl)cccc2Cl)nnc1-c1ccncc1.O=C(O)C(=O)O,-0.471
16,CC(C)c1ccc(S(=O)(=O)N2CCN(CC(=O)c3ccc(O)c(O)c3)CC2)cc1,-24.6
17,O=C(O)C1=C[C@H](c2coc3ccccc3c2=O)C[C@H](OCCCCO)O1,3.91
18,CC1(C)CC(=O)C(Sc2ccccc2)=C(O)C1,15.8
19,Cc1ccccc1/C=C1\Sc2ccc(C(=O)N3CCN(c4ccccn4)CC3)cc2N(C)C1=O,-26.1
20,COc1cc(C)c(CN2CCN(C(C)C(=O)NC(C)c3ccccc3)CC2)cc1OC (stereo not drawn),-18.3
21,C(=C\c1ccco1)/c1nc2ccccc2[nH]1,8.91
